The structures appear in SMILES notation.

Common to all, as to format: functional
The target in assay [1] is Solute carrier family 2, facilitated glucose transporter member 1 (Homo sapiens) (UniProt P11166). Kind of assay: ST_JUDE_LEISH: Cytotoxicity at 2uM final concentration against transgenic Leishmania Mexicana promastigotes LmGLUT1 that are glucose transport deficient and complemented with the human glucose transporter GLUT1. Activity is measured by DNA content using SYBR green in vitro.

The target in assay [2] is Hexose transporter 1 (Plasmodium falciparum) (UniProt O97467). Kind of assay: ST_JUDE_LEISH: Cytotoxicity at 2uM final concentration against transgenic Leishmania Mexicana promastigotes LmPfHT that are glucose transport deficient and complemented with the Plasmodium falciparum hexose transporter. Activity is measured by DNA content using SYBR green in vitro.
Assay [3] deals with Glucose transporter (Leishmania mexicana) (UniProt O61059). As to the kind of experiment: ST_JUDE_LEISH: Cytotoxicity at 2uM final concentration against transgenic Leishmania Mexicana promastigotes LmGT2 that are glucose transport deficient and complemented with the L. Mexicana glucose transporter 2. Activity is measured by DNA content using SYBR green in vitro.

Sequence of Solute carrier family 2, facilitated glucose transporter member 1 (Homo sapiens) (P11166 whole entry): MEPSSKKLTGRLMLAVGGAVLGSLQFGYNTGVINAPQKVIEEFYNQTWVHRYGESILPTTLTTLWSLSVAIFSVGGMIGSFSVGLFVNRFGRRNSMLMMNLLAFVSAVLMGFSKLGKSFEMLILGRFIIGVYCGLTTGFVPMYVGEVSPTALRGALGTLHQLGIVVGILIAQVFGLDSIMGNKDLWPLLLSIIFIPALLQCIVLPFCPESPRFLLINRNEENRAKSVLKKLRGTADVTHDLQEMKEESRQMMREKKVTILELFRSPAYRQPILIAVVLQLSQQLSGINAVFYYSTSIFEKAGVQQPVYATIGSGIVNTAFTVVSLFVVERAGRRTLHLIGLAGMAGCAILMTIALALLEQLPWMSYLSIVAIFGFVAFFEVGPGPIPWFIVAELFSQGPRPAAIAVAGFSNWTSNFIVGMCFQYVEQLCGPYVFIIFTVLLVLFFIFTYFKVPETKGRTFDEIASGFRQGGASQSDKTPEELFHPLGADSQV

Regarding `CN1CCCC(OC(=O)c2ccccc2)C1` (stereo unspecified), the figures for the inhibition in assay [1], in assay [2] and in assay [3] were 4.26%, 3.71% and 3.1%, respectively.

As for `Cc1ccccc1C1CCN(C2CCC(NC(=O)c3cncc(-c4ccccc4)c3)CC2)CC1` (stereo unspecified), the inhibition in assay [1] was 6.15%; in assay [2] it was 6.33%; in assay [3] it was 3.53%.

Turning to `Cc1cccc2nc(-c3cccc(-c4ccc(NC(=O)C5CCN(C)CC5)cc4)c3)[nH]c12`, the results for the inhibition in assay [1], in assay [2] and in assay [3] were 5.38%, 2.27% and 7.2%, respectively.

As to `COc1cccc(CCc2c(CCNCCCCCCNCCc3ccccc3)ccc(OC)c2OC)c1`, the results for the inhibition in assay [1], in assay [2] and in assay [3] were 93%, 102% and 106%, respectively.

For `CN1CCc2cc(NC(=O)c3cc4ccccc4s3)cc(-c3ccccc3)c2CC1`, the inhibition came to 97.2% in assay [1], 101% in assay [2] and 95.9% in assay [3].

Regarding `CCc1nc(N)nc(N)c1-c1ccc(C(C)(C)C)cc1`, the inhibition in assay [1] came to 13%; in assay [2], 3.45%; in assay [3], 0.88%.

For the compound `COc1ccc(CCN(C)CCCCNC(=O)c2ccc(NC(=O)c3ccc(Cl)cc3)cc2)c(OC)c1`, the inhibition in assay [1] was found to be 1.64%; in assay [2] it was 2.15%; in assay [3], 2.45%.

In the case of `O=C(Nc1ccc(Cl)c(Cl)c1)Nc1ccc(F)c([N+](=O)[O-])c1`, the results for the inhibition in assay [1], in assay [2] and in assay [3] were -2.06%, 0.4% and -2.36%, respectively.

As for `CN(C)c1ccc(-c2ccc(C(=O)NC3CCN(Cc4ccccc4F)CC3)s2)cc1`, the inhibition is 6.98% in assay [1], 0.05% in assay [2] and 1.85% in assay [3].

Consider `CCCCCCN1CCCN(Cc2ccc(C(=O)Nc3ccc(C)c(F)c3)cc2)CC1`, for which the inhibition was determined as 11.8% in assay [1], 7.68% in assay [2] and 13.7% in assay [3].

Turning to `COc1ccc(OC)c(C=NNc2nc3ccccc3[nH]2)c1`, the inhibition is 5.98% in assay [1], 5.18% in assay [2] and 3.34% in assay [3].

In the case of `COc1ccc2nccc(N3CCC(CCNCc4cc5c(cn4)OCCO5)CC3)c2n1`, the inhibition in assay [1] was -0.34%; in assay [2] it was 0.24%; in assay [3], 1.72%.

Consider `COc1ccc2c(-c3ccccc3)noc2c1`, for which the values for the inhibition in assay [1], in assay [2] and in assay [3] were 0.37%, 0.1% and 1.42%, respectively.

On to `Nc1ccc2[nH]cc(C3CCN(CC4CCN(C(=O)/C=C/c5ccc(Cl)c(Cl)c5)CC4)CC3)c2n1`, for which the inhibition in assay [1] was 2.32%; in assay [2] it was 1.93%; in assay [3], -0.49%.

As to `CN(C)c1ccc(C=C2SC(=N)N(c3nccs3)C2=O)cc1`, the inhibition in assay [1] is 3.25%; in assay [2], 5.28%; in assay [3] it was 4.86%.

`Nc1c2c(nc3ccc(NC(=O)c4ccccc4)cc13)CCCC2`: the inhibition in assay [1] is 3.15%; in assay [2] it was 2.68%; in assay [3], 4.86%.

With `COc1ccc(CCc2ccc(-c3c(C)[nH]c(C)c(Cl)c3=O)cc2)cc1`, the inhibition came to 2.55% in assay [1], 3.51% in assay [2] and 1.05% in assay [3].

In the case of `COc1cc(C(=O)NCCCN2CCN(c3cccc(Cl)c3)CC2)ccc1-c1nc2cc(Cl)c(F)cc2[nH]1`, the inhibition in assay [1] amounted to 1.22%; in assay [2], 0.6%; in assay [3], 0.03%.

For `Cc1c(C(=O)N(C)C)sc2c1c(=O)n(Cc1ccccc1)c(=O)n2CC(=O)Nc1ccccc1F`, the results for the inhibition in assay [1], in assay [2] and in assay [3] were 2.21%, 3.39% and 1.57%, respectively.

`Cc1ccccc1C1CCN(C2CCC(NC(=O)/C=C/c3c[nH]c4ccccc34)CC2)CC1` (stereo unspecified): the values for the inhibition in assay [1], in assay [2] and in assay [3] were 2.31%, 0.84% and -0.41%, respectively.

In the case of `Cc1ccccc1NC(=O)C1CSCN1C(=O)OCc1ccccc1` (stereo unspecified), the inhibition in assay [1] is -1.39%; in assay [2], -0.23%; in assay [3], -0.28%.

For `Oc1ccc(CCNc2nc(N/N=C/c3ccc(Cl)cc3)nc(N3CCNCC3)n2)cc1`, the inhibition in assay [1] is -0.62%; in assay [2], 1.75%; in assay [3], 0.33%.

Turning to `c1ccc2c(Nc3ccc(Cc4ccc(Nc5c6ccccc6nc6ccccc56)cc4)cc3)c3ccccc3nc2c1`, the inhibition in assay [1] came to 6.04%; in assay [2], 6.65%; in assay [3], 2.95%.

As for `CS(=O)(=O)c1ccc(-c2cncc(Nc3cccc([N+](=O)[O-])c3)c2)cc1`, the inhibition in assay [1] came to 7.42%; in assay [2], 7%; in assay [3] it was 6.3%.

On to `CCOc1ccc(-c2nonc2NC(=O)c2ccccc2)cc1OCC`, for which the inhibition in assay [1] amounted to 4.72%; in assay [2] it was 2.09%; in assay [3], 3.26%.

Take `COc1cccc(NC(=O)NCCNc2ccnc(Nc3ccc(F)cc3)n2)c1`: the results for the inhibition in assay [1], in assay [2] and in assay [3] were 4.09%, 5.04% and 0.9%, respectively.

Turning to `Clc1ncccc1-c1nc(NCCC(c2ccccc2)c2ccccc2)no1`, the inhibition is 4.29% in assay [1], 2.24% in assay [2] and 2.64% in assay [3].

Consider `COc1ccc(C2C(C(=O)Nc3cc(OC)c(OC)c(OC)c3)c3cc(OC)c(OC)cc3C(=O)N2C)cc1` (stereo unspecified), for which the inhibition is 1.9% in assay [1], 1.7% in assay [2] and 2.37% in assay [3].

Turning to `Cc1cc(C)c(NC(=O)NC2CCN(CCCCCNC(=O)/C=C/c3ccc(Cl)c(Cl)c3)C2)c(C)c1` (stereo unspecified), the results for the inhibition in assay [1], in assay [2] and in assay [3] were 2.03%, 2.36% and 2.29%, respectively.

Turning to `CN(CCCCCN1CCC(NC(=O)Nc2ccc(Oc3ccccc3)cc2)C1)C(=O)/C=C/c1ccc(Cl)c(Cl)c1` (stereo unspecified), the inhibition in assay [1] is 0%; in assay [2], 6.7%; in assay [3] it was -1.12%.

Take `CC1CCCN1Cc1ccc(-c2ccc3c(=O)cc(CCc4cccc(F)c4F)n(CC(=O)N(C)Cc4ccc(-c5ccc(C(F)(F)F)cc5)cc4)c3n2)cc1` (stereo unspecified): the results for the inhibition in assay [1], in assay [2] and in assay [3] were -0.63%, -4.81% and 10.4%, respectively.

In the case of `CCCC(C)Nc1nc(C)cc(N[C@@H](CC(C)C)C(=O)NCCOc2ccccc2)n1` (stereo partly specified), the inhibition in assay [1] turned out to be 21.4%; in assay [2], 17%; in assay [3], 16.7%.

On to `Cc1[nH]c(C)c(-c2ccc(-c3ccc(C(F)F)cc3)nc2)c(=O)c1Cl`, for which the inhibition in assay [1] was found to be 2.19%; in assay [2] it was 3.08%; in assay [3], 2.57%.

`CN1CCCC1CCOc1ccc2c(c1)N(C(=O)Nc1cc(Br)cc(C(F)(F)F)c1)CC2` (stereo unspecified): the results for the inhibition in assay [1], in assay [2] and in assay [3] were -1.82%, -2.4% and -2.02%, respectively.

Regarding `CCCCN(CCCC)CCCCNc1c2ccc(Cl)cc2nc2ccc(OC)cc12`, the inhibition came out at 14.5% in assay [1], 17.5% in assay [2] and 13.3% in assay [3].

For the compound `O=C(NCCCCN1CCC(c2ccc(C(F)(F)F)cc2C(F)(F)F)CC1)c1ccc(NC(=O)c2ccc(Cl)cc2)cc1`, the inhibition in assay [1] is 0.67%; in assay [2], 3.98%; in assay [3] it was -1.54%.

`C(=NN=c1cc[nH]c2ccccc12)c1ccncc1`: the figures for the inhibition in assay [1], in assay [2] and in assay [3] were 3.99%, 4.32% and 3.95%, respectively.

For the origin of these results see ChEMBL document CHEMBL3433997, “St. Jude Leishmania screening dataset” (2016).
